Here are results for one sequence from publication PMC7862700, “An all-to-all approach to the identification of sequence-specific readers for epigenetic DNA modifications on cytosine”.

Common to all, as to test: DAPPL (digital affinity profiling via proximity ligation, sequencing); 10 mM Tris-HCl pH 7.5, 50 mM NaCl, 1 mM DTT, 4% glycerol, room temperature, 30 min; GST-TFs on glutathione beads, 16-mer random dsDNA library, 0.1% formaldehyde crosslink after washing; high values mean tight binding
Experiment [1] has as its target T1, FEV (Homo sapiens, UniProt Q99581 1-238).
T1 sequence: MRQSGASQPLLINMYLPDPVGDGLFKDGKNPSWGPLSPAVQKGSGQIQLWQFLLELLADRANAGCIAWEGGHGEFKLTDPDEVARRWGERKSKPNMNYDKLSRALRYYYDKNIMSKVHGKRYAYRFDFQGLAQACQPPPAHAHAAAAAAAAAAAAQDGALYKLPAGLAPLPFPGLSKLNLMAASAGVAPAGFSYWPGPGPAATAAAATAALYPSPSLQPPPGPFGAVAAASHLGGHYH
Conditions: protein: recombinant; tags: N-terminal GST; dsDNA, one strand shown. The gist of the method:
(§1)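 A tag-only sample was pooled with DNA-barcoded human transcription factors that had been expressed in yeast as GST fusions and captured on glutathione beads. The pools were incubated for 30 min at room temperature with 200 nmole of a random double-stranded 16-mer DNA library in Tris/NaCl/DTT/glycerol buffer, then washed, crosslinked with 0.1% formaldehyde, proximity-ligated (BsaI/T4 ligase, 1 h, 37 °C), PCR-amplified and sequenced on an Illumina NextSeq500. Binding signal is each hexamer's read frequency for a factor divided by its frequency for the tag-only sample.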

The target of experiment [2] is ETV5 (Homo sapiens, UniProt P41161 1-510). Conditions: protein: recombinant; tags: N-terminal GST; dsDNA, one strand shown. The gist of the method: as §1
ETV5, sequence (P41161 whole entry): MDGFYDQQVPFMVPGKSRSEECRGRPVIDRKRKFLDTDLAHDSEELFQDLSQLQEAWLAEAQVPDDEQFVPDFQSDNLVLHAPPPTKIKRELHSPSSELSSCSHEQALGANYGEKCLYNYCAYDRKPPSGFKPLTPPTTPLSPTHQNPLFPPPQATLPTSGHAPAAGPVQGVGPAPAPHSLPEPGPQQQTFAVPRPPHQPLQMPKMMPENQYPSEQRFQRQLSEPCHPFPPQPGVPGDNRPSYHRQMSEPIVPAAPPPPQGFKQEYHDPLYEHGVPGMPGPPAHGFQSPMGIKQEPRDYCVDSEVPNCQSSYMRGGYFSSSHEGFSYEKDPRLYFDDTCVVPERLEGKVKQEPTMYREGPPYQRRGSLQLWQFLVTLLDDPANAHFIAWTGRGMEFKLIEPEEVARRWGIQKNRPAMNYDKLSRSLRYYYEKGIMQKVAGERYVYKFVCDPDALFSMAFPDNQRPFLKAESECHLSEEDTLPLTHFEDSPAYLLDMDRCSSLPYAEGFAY
The target of experiment [3] is HSF1 (Homo sapiens, UniProt Q00613 1-529). Conditions: protein: recombinant; tags: N-terminal GST; chain copies: 3; dsDNA, one strand shown. The gist of the method: as §1
HSF1, sequence (Q00613 whole entry): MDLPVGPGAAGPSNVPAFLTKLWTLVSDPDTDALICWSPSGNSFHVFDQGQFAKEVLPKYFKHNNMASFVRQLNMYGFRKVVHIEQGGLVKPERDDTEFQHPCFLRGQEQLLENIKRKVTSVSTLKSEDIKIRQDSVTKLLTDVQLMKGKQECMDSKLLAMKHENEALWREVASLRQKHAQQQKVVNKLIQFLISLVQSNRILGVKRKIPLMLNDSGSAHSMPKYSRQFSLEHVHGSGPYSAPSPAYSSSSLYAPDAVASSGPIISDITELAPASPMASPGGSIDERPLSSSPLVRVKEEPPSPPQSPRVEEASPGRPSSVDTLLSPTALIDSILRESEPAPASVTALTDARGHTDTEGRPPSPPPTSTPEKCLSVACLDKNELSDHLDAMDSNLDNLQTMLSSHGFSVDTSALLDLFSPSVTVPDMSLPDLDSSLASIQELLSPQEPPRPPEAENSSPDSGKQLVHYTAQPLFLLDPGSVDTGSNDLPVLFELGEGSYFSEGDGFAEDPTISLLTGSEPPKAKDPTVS
The target in experiment [4] is T2, SPIC (Homo sapiens, UniProt Q8N5J4 1-248).
T2 sequence: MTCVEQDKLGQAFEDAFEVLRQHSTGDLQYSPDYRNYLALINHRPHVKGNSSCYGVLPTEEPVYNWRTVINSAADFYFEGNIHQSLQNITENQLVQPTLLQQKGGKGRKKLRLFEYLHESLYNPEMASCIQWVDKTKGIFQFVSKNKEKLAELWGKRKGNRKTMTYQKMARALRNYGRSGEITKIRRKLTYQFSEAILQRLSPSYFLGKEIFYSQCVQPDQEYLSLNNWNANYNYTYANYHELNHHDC
Conditions: protein: recombinant; tags: N-terminal GST; dsDNA, one strand shown. The gist of the method:
as §1

In experiment [5] the target is ELF4 (Homo sapiens, UniProt Q99607 1-663). Conditions: protein: recombinant; tags: N-terminal GST; dsDNA, one strand shown. The gist of the method: as §1
ELF4, sequence (Q99607 whole entry): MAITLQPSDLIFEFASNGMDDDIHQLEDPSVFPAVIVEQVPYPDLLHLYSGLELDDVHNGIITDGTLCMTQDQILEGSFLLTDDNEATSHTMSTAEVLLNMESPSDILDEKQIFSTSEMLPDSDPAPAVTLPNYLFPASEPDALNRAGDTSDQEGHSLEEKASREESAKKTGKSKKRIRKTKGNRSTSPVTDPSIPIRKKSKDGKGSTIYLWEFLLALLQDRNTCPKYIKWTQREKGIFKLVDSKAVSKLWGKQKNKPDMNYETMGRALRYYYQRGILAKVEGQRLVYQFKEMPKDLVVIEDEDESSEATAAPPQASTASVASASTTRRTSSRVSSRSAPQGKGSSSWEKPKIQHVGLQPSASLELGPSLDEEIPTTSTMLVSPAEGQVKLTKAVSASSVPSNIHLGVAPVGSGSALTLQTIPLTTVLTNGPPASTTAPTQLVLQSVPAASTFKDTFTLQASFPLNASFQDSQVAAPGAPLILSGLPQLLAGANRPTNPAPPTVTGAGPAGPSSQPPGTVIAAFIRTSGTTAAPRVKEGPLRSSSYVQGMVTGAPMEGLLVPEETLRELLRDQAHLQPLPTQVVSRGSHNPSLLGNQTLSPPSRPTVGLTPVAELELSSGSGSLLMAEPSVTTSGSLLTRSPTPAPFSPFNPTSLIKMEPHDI
Experiment [6] deals with T3, ELK4 (Homo sapiens, UniProt P28324-2 1-405).
T3 sequence: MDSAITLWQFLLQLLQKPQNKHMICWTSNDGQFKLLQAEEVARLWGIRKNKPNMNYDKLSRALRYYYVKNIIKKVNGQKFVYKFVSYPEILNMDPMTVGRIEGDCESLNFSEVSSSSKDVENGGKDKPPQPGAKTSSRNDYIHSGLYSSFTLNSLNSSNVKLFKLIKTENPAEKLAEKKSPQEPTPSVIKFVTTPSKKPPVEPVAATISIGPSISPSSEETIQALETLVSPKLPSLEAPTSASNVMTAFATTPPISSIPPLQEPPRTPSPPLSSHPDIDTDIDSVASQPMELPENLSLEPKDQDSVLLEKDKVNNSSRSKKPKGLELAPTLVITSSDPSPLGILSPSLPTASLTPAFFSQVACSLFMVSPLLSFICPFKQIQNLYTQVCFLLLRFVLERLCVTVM
Conditions: protein: recombinant; tags: N-terminal GST; dsDNA, one strand shown. The gist of the method: as §1

For experiment [7], the target named is T4, ETV2 (Homo sapiens, UniProt O00321 1-342).
T4 sequence: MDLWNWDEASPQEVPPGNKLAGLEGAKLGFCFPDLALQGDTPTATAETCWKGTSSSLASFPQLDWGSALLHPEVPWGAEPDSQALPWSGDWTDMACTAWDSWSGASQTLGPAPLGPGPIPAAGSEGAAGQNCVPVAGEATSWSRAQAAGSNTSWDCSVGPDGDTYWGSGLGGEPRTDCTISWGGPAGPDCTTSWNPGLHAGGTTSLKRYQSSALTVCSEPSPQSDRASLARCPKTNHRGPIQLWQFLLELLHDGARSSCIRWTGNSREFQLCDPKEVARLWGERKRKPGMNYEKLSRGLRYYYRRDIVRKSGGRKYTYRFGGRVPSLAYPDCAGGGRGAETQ
Conditions: protein: recombinant; tags: N-terminal GST; dsDNA, one strand shown. The gist of the method:
as §1

Experiment [8] has as its target T5, ELF3 (Homo sapiens, UniProt P78545 1-371).
T5 sequence: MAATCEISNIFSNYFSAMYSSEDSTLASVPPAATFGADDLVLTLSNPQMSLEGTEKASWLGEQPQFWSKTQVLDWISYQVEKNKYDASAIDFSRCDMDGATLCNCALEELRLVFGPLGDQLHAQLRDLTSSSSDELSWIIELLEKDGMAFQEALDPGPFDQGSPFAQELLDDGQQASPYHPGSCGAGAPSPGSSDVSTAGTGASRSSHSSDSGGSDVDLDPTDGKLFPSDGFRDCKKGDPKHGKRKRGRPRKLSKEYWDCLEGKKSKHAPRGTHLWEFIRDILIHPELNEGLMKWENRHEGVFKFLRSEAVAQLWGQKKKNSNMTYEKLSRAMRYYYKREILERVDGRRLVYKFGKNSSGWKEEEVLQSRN
Conditions: protein: recombinant; tags: N-terminal GST; dsDNA, one strand shown. The gist of the method:
as §1

Experiment [9] addresses CRX (Homo sapiens, UniProt O43186 1-299). Conditions: protein: recombinant; tags: N-terminal GST; dsDNA, one strand shown. The gist of the method:
as §1

For experiment [10], the target named is ETV1 (Homo sapiens, UniProt P50549 1-477). Conditions: protein: recombinant; tags: N-terminal GST; dsDNA, one strand shown. The gist of the method:
as §1

The target of experiment [11] is T6, ERF (Homo sapiens, UniProt P50548 1-548).
T6 sequence: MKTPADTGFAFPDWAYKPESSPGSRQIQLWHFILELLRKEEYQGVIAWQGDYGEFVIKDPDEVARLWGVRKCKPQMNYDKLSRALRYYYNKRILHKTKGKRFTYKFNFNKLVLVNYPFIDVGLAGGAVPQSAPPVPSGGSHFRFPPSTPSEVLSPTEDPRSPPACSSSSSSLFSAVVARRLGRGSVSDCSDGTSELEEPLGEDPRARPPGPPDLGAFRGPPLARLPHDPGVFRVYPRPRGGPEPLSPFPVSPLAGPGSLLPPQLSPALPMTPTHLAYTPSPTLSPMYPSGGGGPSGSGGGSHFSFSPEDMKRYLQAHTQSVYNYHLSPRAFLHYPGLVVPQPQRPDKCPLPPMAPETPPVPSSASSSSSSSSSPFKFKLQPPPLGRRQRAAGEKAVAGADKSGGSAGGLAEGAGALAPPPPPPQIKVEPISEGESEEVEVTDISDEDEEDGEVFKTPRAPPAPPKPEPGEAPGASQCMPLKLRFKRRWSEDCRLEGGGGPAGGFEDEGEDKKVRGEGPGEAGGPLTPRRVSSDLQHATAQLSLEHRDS
Conditions: protein: recombinant; tags: N-terminal GST; dsDNA, one strand shown. The gist of the method:
as §1

The target in experiment [12] is T7, ETV3L (Homo sapiens, UniProt Q6ZN32 1-361).
T7 sequence: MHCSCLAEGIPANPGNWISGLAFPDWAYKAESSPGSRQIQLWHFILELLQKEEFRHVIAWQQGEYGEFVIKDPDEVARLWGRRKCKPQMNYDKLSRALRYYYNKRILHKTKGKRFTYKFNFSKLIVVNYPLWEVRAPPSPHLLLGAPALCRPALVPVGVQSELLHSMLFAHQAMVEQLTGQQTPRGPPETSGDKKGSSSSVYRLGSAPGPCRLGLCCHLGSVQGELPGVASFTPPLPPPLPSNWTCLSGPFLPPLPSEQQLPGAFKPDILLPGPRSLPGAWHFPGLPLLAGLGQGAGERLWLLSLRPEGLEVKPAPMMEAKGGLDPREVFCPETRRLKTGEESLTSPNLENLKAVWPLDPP
Conditions: protein: recombinant; tags: N-terminal GST; dsDNA, one strand shown. The gist of the method:
as §1

For experiment [13], the target named is T8, ETS2 (Homo sapiens, UniProt P15036 1-469).
T8 sequence: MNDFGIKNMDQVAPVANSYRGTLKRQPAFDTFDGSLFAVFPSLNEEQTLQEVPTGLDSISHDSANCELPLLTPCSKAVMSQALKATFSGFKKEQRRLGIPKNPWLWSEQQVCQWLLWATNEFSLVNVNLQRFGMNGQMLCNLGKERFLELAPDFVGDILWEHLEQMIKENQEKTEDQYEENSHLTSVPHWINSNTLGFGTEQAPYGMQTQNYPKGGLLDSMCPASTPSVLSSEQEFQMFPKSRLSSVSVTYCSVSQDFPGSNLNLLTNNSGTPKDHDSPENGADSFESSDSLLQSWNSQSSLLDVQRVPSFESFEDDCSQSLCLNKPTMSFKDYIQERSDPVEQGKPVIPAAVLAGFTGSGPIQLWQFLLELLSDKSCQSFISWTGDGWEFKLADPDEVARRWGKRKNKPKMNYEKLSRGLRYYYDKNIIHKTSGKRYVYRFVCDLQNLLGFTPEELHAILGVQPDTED
Conditions: protein: recombinant; tags: N-terminal GST; dsDNA, one strand shown. The gist of the method: as §1

In experiment [14] the target is T9, SPDEF (Homo sapiens, UniProt O95238 1-335).
T9 sequence: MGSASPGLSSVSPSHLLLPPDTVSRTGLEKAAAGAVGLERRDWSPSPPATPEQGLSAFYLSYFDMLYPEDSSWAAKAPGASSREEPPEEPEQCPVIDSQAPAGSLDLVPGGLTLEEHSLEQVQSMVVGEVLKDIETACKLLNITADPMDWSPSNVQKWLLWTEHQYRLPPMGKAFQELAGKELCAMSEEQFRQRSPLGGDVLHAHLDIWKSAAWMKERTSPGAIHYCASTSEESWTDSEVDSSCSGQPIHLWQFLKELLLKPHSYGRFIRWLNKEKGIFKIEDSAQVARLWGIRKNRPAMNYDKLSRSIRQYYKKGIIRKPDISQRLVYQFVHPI
Conditions: protein: recombinant; tags: N-terminal GST; dsDNA, one strand shown. The gist of the method: as §1

The target of experiment [15] is T10, ETV7 (Homo sapiens, UniProt Q9Y603 1-341).
T10 sequence: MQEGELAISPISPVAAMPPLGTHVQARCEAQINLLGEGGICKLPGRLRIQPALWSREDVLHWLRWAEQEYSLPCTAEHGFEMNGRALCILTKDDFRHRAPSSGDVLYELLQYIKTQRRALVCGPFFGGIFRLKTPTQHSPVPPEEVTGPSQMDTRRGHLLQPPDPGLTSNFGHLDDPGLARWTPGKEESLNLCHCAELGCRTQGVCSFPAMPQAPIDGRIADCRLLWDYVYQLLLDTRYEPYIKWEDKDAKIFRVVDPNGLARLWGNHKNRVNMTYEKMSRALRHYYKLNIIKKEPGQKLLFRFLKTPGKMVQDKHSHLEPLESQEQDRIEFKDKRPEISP
Conditions: protein: recombinant; tags: N-terminal GST; dsDNA, one strand shown. The gist of the method:
as §1

For experiment [16], the target named is T11, ELF5 (Homo sapiens, UniProt Q9UKW6-2 1-255).
T11 sequence: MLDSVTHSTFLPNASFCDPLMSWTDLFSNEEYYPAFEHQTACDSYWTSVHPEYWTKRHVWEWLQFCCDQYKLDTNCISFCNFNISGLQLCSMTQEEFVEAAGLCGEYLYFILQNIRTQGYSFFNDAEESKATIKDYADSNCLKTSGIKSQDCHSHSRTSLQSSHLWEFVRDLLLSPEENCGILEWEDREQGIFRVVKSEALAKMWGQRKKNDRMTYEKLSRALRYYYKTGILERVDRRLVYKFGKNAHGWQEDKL
Conditions: protein: recombinant; tags: N-terminal GST; dsDNA, one strand shown. The gist of the method: as §1

Experiment [17] deals with T12, ETV3 (Homo sapiens, UniProt P41162-2 1-143).
T12 sequence: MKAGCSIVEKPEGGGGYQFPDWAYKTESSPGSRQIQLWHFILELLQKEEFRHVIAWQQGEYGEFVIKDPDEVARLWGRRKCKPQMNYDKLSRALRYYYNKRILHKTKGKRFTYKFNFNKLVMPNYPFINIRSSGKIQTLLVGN
Conditions: protein: recombinant; tags: N-terminal GST; dsDNA, one strand shown. The gist of the method:
as §1

Experiment [18] concerns the target ETV6 (Homo sapiens, UniProt P41212 1-452). Conditions: protein: recombinant; tags: N-terminal GST; dsDNA, one strand shown. The gist of the method:
as §1

ETV1, sequence (P50549 whole entry): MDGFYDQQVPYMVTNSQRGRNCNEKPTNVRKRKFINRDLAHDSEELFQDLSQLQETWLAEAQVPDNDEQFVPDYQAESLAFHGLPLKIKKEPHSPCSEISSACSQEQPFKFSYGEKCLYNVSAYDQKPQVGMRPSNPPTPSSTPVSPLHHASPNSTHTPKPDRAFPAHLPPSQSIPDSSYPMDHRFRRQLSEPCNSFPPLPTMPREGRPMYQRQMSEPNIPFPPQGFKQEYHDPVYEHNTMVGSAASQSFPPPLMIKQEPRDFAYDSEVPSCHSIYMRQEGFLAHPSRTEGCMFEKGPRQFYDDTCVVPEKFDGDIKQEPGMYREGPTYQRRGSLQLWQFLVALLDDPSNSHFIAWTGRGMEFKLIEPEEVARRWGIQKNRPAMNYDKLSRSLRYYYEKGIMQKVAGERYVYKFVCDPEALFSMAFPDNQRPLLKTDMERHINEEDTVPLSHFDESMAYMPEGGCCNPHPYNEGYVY
CRX, sequence (O43186 whole entry): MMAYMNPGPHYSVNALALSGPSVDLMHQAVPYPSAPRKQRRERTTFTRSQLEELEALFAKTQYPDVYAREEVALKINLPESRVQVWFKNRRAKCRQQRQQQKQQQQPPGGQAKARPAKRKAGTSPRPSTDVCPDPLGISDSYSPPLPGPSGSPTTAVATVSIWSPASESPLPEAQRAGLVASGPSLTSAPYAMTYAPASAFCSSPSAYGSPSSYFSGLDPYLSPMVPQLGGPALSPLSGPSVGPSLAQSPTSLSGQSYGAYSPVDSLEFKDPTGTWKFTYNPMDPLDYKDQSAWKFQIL
ETV6, sequence (P41212 whole entry): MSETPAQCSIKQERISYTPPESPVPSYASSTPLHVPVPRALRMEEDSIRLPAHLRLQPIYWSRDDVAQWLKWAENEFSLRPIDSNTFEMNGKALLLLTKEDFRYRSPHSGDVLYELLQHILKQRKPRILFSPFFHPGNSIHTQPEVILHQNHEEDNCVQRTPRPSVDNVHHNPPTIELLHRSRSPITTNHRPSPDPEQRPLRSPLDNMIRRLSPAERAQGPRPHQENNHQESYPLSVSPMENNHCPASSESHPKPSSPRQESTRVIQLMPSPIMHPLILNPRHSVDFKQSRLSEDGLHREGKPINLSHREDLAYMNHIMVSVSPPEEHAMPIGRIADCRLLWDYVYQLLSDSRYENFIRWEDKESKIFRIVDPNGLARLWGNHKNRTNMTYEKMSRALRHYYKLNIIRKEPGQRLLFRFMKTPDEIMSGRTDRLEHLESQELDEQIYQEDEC

Regarding TAATCA, the binding signal in experiment [1] was 1.13 fold enrichment (6-mer frequency, TF over GST control); in experiment [2] it was 1.18 fold enrichment (6-mer frequency, TF over GST control); in experiment [3], 1.64 fold enrichment (6-mer frequency, TF over GST control); in experiment [4], 1.26 fold enrichment (6-mer frequency, TF over GST control); in experiment [5] it was 1.11 fold enrichment (6-mer frequency, TF over GST control); in [6], 1.32 fold enrichment (6-mer frequency, TF over GST control). The binding signal in [7] was 1.27 fold enrichment (6-mer frequency, TF over GST control); in experiment [8], 1.18 fold enrichment (6-mer frequency, TF over GST control); in experiment [9], 2.51 fold enrichment (6-mer frequency, TF over GST control); in experiment [10], 1.14 fold enrichment (6-mer frequency, TF over GST control); in [11], 1.09 fold enrichment (6-mer frequency, TF over GST control); in [12], 1.12 fold enrichment (6-mer frequency, TF over GST control). Also, the binding signal in experiment [13] was 1.14 fold enrichment (6-mer frequency, TF over GST control); in experiment [14], 1.11 fold enrichment (6-mer frequency, TF over GST control); in experiment [15], 1.1 fold enrichment (6-mer frequency, TF over GST control); in [16], 1.08 fold enrichment (6-mer frequency, TF over GST control); in experiment [17], 1.15 fold enrichment (6-mer frequency, TF over GST control); in experiment [18] it was 1.18 fold enrichment (6-mer frequency, TF over GST control).
